The full data set covers some 8,800 targets. This sample favours those with a hit. About 0.5% of all pairs of compound and target were hits. A number with no mark means an inactive call.
What was measured:
Test in all cases: log2 fold change, soluble protein after heating vs DMSO (PISA); higher = thermal stabilisation; K562 lysate, 10 uM; active = over 0.2 and 3.5 SD of the protein, either way, in both replicates (recomputed)
erlotinib = compound: C#Cc1cccc(Nc2ncnc3cc(OCCOC)c(OCCOC)cc23)c1 [erlotinib]
How it was run: (§1)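 Soluble protein was defined as the supernatant remaining after 21,000xg for 90 min, following pooling of heated aliquots and adjustment to 0.5% NP-40 at 4°C. Before that, crude K562 extract at 1 mg/mL protein in PBS pH 7.4 with 1 mM MgCl2 was treated with 10 μM compound for 30 min and heated for 3 min across 48°C-58°C. Quantification used TMTpro 16plex LC-MS/MS with channel sums equalised, and values are log-two fold changes in thermal stability relative to solvent controls from duplicates.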

[1] = compound: C/C(=N\NC(=O)C1=CC(=CC=C1)S(=O)(=O)N2CCOCC2)/C3=C(C=CC(=C3)Cl)O
How it was run: as §1

[2] = compound: C1=CC(=CC=C1C2=NC3=C(N2)C=C(C=C3)C(=O)N)OC4=CC=C(C=C4)Cl
How it was run: as §1

[3] = compound: C1=CC2=C(C=CC(=C2)/C=C\3/C(=O)NC(=NCC4=CC=CS4)S3)N=C1
How it was run: as §1

[4] = compound: C1=CC2=NC=CN=C2C=C1/C=C/3\C(=O)NC(=O)S3
How it was run: as §1

[5] = compound: C1=CC=C(C=C1)C2=NC(=C(N2)C3=CC=NC=C3)C4=CC(=C(C=C4)Cl)O
How it was run: as §1

[6] = compound: C1=CC=C2C(=C1)C3=NNC4=CC=CC(=C43)C2=O
How it was run: as §1

[7] = compound: C1CCN(C1)C(=O)NC2=CC=CC(=C2)NC3=NC=C(C(=N3)NCCC4=CN=CN4)Br
How it was run: as §1

[8] = compound: C1CN(CCC1(CC2=CC=C(C=C2)Cl)N)C3=NC=NC4=C3C=CN4
How it was run: as §1

IRAK-1-4 Inhibitor I = compound: C1COCCN1CCN2C3=CC=CC=C3N=C2NC(=O)C4=CC(=CC=C4)[N+](=O)[O-] [IRAK-1-4 Inhibitor I]
How it was run: as §1

Sequence of UniProt Q15058 (Q15058 whole entry, looked up): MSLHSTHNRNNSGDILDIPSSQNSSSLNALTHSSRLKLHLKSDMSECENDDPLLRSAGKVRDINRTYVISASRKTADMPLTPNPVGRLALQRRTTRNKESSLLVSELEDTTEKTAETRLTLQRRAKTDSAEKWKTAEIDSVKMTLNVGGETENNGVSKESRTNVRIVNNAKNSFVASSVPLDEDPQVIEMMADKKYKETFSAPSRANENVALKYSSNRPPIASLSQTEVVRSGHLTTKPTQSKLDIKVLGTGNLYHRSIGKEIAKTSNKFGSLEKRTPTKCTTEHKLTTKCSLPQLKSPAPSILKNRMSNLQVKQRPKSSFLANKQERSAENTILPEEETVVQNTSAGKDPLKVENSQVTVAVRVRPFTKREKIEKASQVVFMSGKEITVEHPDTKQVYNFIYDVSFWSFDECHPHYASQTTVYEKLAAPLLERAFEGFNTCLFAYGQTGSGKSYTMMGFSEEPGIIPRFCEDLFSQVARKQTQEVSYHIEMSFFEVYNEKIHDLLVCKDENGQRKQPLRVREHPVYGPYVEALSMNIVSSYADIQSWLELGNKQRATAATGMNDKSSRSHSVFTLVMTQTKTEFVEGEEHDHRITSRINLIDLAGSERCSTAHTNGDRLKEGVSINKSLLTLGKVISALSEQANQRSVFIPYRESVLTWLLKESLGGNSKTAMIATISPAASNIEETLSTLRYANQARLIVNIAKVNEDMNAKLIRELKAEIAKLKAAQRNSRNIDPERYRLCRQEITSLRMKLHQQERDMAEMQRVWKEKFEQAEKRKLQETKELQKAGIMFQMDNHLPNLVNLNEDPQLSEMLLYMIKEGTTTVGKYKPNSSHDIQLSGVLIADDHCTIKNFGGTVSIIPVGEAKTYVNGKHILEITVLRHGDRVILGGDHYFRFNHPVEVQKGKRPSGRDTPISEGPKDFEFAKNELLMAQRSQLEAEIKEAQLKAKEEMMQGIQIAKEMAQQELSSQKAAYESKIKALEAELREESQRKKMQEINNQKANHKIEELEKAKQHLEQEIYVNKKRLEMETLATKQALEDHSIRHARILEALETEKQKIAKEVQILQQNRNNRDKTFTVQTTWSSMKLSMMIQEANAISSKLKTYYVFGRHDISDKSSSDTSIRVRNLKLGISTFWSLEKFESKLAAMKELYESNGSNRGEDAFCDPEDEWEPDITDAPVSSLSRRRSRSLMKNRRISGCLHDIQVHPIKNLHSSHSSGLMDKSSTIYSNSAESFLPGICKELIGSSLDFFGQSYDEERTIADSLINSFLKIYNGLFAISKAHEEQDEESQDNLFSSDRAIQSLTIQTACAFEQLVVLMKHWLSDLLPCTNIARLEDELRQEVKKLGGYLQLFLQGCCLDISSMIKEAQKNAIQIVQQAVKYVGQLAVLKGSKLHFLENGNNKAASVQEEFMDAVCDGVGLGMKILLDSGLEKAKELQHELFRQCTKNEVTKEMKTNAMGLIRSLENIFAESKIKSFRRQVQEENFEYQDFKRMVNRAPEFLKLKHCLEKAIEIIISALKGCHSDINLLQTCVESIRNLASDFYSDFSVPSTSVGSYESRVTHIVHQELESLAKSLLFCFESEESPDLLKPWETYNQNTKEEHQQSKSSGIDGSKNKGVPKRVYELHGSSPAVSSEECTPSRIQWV
Sequence of UniProt P49917 (P49917 whole entry, looked up): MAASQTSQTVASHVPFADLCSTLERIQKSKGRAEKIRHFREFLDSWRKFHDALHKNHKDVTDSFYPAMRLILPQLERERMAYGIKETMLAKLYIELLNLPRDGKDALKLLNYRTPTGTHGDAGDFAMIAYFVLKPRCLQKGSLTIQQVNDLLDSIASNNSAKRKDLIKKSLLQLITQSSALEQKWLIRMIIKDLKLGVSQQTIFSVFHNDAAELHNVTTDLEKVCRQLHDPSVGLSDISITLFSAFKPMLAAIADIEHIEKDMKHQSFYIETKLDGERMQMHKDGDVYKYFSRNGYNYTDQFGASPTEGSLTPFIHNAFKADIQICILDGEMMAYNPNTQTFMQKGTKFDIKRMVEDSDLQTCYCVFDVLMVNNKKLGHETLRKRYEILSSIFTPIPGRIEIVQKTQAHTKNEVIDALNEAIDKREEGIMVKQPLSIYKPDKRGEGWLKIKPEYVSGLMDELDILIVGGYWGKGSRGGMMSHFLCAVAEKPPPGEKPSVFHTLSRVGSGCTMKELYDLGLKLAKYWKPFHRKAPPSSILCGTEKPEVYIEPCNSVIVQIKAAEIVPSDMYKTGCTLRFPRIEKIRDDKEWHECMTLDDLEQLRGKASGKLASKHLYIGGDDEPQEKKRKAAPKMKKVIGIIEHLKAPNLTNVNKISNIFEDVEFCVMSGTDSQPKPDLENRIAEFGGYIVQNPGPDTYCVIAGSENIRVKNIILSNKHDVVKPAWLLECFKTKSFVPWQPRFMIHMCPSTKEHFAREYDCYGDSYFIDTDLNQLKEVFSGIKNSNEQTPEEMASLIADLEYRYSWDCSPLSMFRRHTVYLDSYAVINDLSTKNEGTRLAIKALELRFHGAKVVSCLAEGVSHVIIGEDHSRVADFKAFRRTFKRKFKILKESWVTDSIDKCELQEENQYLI
Sequence of UniProt Q5SRI9 (Q5SRI9 whole entry, looked up): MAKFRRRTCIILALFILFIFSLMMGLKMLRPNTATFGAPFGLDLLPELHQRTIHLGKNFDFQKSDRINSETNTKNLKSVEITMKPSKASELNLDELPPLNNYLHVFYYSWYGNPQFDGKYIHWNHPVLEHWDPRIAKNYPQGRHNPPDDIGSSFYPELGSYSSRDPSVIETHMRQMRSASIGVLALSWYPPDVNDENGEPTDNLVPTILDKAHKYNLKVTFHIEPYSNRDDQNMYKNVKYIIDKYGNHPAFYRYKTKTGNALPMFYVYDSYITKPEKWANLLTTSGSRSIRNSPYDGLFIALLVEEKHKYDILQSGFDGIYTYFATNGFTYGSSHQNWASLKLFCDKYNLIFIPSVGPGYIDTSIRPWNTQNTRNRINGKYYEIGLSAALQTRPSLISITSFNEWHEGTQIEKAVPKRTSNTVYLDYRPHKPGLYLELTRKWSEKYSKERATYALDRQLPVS
Sequence of UniProt Q92615 (Q92615 whole entry, looked up): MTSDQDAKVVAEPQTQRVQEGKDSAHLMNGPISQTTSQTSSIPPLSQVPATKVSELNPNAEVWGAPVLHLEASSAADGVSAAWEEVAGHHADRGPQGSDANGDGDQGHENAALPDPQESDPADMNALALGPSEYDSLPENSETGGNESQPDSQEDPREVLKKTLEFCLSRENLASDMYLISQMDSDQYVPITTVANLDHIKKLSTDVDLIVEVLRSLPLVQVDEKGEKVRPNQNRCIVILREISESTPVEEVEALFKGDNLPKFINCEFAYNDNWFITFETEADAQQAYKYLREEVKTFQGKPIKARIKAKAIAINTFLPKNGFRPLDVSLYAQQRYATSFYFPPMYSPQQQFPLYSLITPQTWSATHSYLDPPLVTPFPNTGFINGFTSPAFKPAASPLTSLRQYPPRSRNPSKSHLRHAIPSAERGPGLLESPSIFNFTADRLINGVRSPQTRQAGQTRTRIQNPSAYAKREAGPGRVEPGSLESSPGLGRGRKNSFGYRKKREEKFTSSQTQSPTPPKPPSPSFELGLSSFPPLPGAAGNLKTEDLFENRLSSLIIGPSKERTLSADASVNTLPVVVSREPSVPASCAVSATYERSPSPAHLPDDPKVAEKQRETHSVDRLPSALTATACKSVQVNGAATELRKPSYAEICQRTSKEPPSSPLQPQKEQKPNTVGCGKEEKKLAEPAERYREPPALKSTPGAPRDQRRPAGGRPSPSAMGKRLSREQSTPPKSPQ
Sequence of UniProt Q66K74 (Q66K74 whole entry, looked up): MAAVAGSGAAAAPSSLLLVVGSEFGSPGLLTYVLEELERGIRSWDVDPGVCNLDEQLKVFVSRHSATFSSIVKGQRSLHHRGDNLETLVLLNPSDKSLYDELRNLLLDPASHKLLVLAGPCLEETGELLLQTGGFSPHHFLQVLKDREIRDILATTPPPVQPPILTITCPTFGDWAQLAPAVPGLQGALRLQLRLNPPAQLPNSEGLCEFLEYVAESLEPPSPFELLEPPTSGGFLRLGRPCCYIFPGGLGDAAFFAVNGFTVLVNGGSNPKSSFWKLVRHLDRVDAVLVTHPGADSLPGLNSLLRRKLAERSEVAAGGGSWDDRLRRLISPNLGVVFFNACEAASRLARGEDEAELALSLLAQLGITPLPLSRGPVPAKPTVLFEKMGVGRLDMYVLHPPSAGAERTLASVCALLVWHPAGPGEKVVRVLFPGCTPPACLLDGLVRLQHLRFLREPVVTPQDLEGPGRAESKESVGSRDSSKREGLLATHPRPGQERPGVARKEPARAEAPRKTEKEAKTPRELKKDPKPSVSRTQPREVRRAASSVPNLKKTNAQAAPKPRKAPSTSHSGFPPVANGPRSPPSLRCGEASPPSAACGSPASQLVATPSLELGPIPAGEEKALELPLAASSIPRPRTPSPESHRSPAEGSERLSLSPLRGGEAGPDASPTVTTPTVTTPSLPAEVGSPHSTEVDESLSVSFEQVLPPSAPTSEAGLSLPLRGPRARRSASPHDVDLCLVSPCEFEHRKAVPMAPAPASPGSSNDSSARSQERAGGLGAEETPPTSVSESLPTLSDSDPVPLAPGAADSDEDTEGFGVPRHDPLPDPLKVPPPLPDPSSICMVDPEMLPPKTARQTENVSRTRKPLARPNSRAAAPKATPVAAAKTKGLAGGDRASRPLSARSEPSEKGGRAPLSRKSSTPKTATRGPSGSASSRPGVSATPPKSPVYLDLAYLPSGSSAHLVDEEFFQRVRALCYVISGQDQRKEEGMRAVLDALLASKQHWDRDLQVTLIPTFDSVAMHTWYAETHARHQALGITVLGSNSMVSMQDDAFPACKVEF
Sequence of UniProt Q9H8H3 (Q9H8H3 whole entry, looked up): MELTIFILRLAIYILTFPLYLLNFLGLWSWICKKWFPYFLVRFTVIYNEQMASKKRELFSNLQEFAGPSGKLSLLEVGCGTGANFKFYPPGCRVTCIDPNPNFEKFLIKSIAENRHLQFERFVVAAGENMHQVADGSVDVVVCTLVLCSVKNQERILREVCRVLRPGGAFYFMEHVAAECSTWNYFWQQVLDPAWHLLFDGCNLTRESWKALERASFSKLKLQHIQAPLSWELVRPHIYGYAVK

Row | Target | log2 fold change (erlotinib) | log2 fold change [1] | log2 fold change [2] | log2 fold change [3] | log2 fold change [4] | log2 fold change [5] | log2 fold change [6] | log2 fold change [7] | log2 fold change [8] | log2 fold change (IRAK-1-4 Inhibitor I)
1 | MARF1 (UniProt Q9Y4F3) | 0.025 | 0.231 | 0.043 | -0.157 | 0.122 | 0.019 | 0.073 | -0.111 | -0.035 | -0.003
2 | MRPL10 isoform 2 (UniProt Q7Z7H8) | -0.032 | 0 | 0.043 | 0.022 | -0.141 | -0.002 | -0.016 | -0.062 | 0.015 | 0.014
3 | L3HYPDH (UniProt Q96EM0) | -0.004 | 0.057 | 0.028 | -0.027 | 0.033 | -0.03 | -0.048 | 0 | 0.038 | 0.029
4 | LZTR1 (UniProt Q8N653) | 0.051 | 0.099 | -0.018 | -0.015 | 0.022 | -0.005 | -0.071 | 0.066 | 0.106 | 0.08
5 | KMT2A isoform 3 (UniProt Q03164) | -0.022 | 0.351 | 0.041 | -0.047 | -0.014 | -0.069 | -0.004 | 0.005 | -0.06 | 0.07
6 | LDAH isoform 2 (UniProt Q9H6V9) | -0.017 | -0.015 | -0.057 | -0.023 | 0.005 | -0.01 | -0.021 | -0.032 | 0 | 0.029
7 | LLGL1 (UniProt Q15334) | 0.036 | -0.06 | 0.021 | 0.02 | 0.007 | 0.001 | -0.112 | -0.08 | 0.018 | -0.136
8 | KIF4B (UniProt Q2VIQ3) | -0.018 | -0.035 | -0.017 | 0.032 | -0.005 | 0.034 | 0.004 | -0.003 | -0.027 | -0.061
9 | MED12 isoform 2 (UniProt Q93074) | 0.007 | -0.037 | 0 | 0.009 | 0.008 | 0.004 | -0.025 | -0.013 | 0.011 | -0.035
10 | MAP1S (UniProt Q66K74) | 0.027 | 0 | -0.023 | -0.016 | -0.018 | 0.003 | -0.027 | -0.044 | 0.005 | 0.01
11 | KLC4 isoform 3 (UniProt Q9NSK0) | 0 | -0.017 | 0.05 | 0 | 0 | 0.018 | -0.029 | -0.056 | 0.007 | -0.021
12 | LIG4 (UniProt P49917) | 0.107 | 0.014 | -0.04 | 0.028 | 0.002 | 0.024 | -0.003 | 0.009 | -0.057 | -0.001
13 | KIF14 (UniProt Q15058) | 0.031 | -0.06 | 0.016 | -0.04 | -0.176 | 0.01 | -0.032 | -0.002 | 0.008 | -0.014
14 | MLH1 (UniProt P40692) | 0.018 | 0.021 | -0.011 | 0.012 | -0.079 | 0.025 | -0.019 | -0.037 | 0.015 | -0.002
15 | MANEA (UniProt Q5SRI9) | -0.079 | -0.119 | 0.076 | 0.089 | 0.027 | 0.118 | -0.092 | -0.014 | 0.016 | 0.041
16 | LARP4B (UniProt Q92615) | -0.019 | 0.013 | -0.027 | -0.005 | 0.009 | -0.021 | 0.033 | 0.012 | -0.033 | -0.025
17 | MAP2K5 (UniProt Q13163) | 0.16 | 0.153 | -0.024 | 0.142 | -0.097 | -0.015 | 0.06 | -0.007 | -0.024 | 0.144
18 | MAST4 (UniProt O15021) | -0.019 | -0.026 | -0.031 | 0.027 | -0.044 | 0.01 | 0.384 (active) | 0.149 | -0.011 | -0.008
19 | KRI1 (UniProt Q8N9T8) | -0.017 | -0.038 | -0.017 | -0.1 | -0.012 | 0.02 | -0.138 | 0.033 | -0.04 | 0.047
20 | LYSMD3 (UniProt Q7Z3D4) | -0.067 | -0.051 | 0.044 | 0.069 | 0.05 | 0.007 | -0.11 | 0.037 | 0 | -0.01
21 | MICB, A0A140T979 | 0.022 | 0.086 | -0.029 | -0.07 | -0.168 | 0.034 | 0.046 | -0.021 | 0.275 | 0.023
22 | KLHL36 (UniProt Q8N4N3) | -0.047 | -0.001 | 0.06 | -0.112 | -0.313 (active) | -0.041 | 0.013 | -0.009 | 0.084 | 0.011
23 | KIF4A (UniProt O95239) | 0.015 | -0.022 | -0.042 | 0.02 | 0.022 | 0.014 | -0.033 | -0.026 | 0.031 | -0.01
24 | LARS (UniProt Q9P2J5) | 0.021 | 0.05 | -0.024 | 0.024 | 0.013 | 0.016 | -0.026 | -0.012 | -0.002 | -0.032
25 | METTL7A (UniProt Q9H8H3) | 0.029 | 0.043 | 0.183 | 0.008 | -0.041 | 0.048 | -0.016 | 0.385 (active) | 0.06 | 0.036
26 | MAP7D3 (UniProt Q8IWC1) | 0.069 | 0.053 | 0.281 | 0.052 | -0.023 | -0.025 | 0.044 | -0.034 | -0.012 | -0.017
27 | MORC3 (UniProt Q14149) | 0.02 | -0.047 | -0.005 | 0.01 | -0.025 | 0.034 | -0.033 | -0.029 | 0.002 | -0.011
28 | MAP4K4 isoform 3 (UniProt O95819) | -0.003 | -0.025 | 0.099 | 0.038 | -0.027 | -0.093 | -0.077 | 0.008 | -0.011 | 0.059
29 | MON2 isoform 5 (UniProt Q7Z3U7) | 0.031 | -0.031 | -0.018 | 0.019 | 0.001 | -0.016 | -0.021 | 0.012 | 0.04 | 0.009
30 | MAPK12 (UniProt P53778) | 0 | -0.026 | 0.009 | 0.016 | 0.041 | 0.023 | 0.001 | -0.058 | 0.019 | -0.048

— the supplement of paper PMC10849652
